Assay results reported in article PMC7862700, “An all-to-all approach to the identification of sequence-specific readers for epigenetic DNA modifications on cytosine”.

What was measured:
Assay in all cases: DAPPL (digital affinity profiling via proximity ligation, sequencing); 10 mM Tris-HCl pH 7.5, 50 mM NaCl, 1 mM DTT, 4% glycerol, room temperature, 30 min; GST-TFs on glutathione beads, 16-mer random dsDNA library, 0.1% formaldehyde crosslink after washing; high values mean tight binding
FEV = target: T1, FEV (Homo sapiens, UniProt Q99581 1-238); details: protein: recombinant; tags: N-terminal GST; dsDNA, one strand shown
T1 sequence: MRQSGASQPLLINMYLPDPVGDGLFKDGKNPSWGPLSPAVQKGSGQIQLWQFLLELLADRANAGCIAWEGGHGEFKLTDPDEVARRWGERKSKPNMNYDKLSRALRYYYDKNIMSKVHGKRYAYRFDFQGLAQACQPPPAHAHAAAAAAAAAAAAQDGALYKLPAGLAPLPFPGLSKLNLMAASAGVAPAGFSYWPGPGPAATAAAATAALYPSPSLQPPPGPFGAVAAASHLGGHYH
How it was run: (§1)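 Yeast served to express human transcription factors as GST fusions, which were then captured on glutathione beads and labelled with DNA barcodes. Pooled with a tag-only sample, they were incubated with 200 nmole of a 16-mer random double-stranded DNA library for 30 min at room temperature in Tris/NaCl/DTT/glycerol buffer, washed, crosslinked with 0.1% formaldehyde, ligated by proximity, amplified by PCR and sequenced. Dividing each hexamer's read frequency for a factor by its frequency for the tag-only sample gives the binding signal.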

ETV5 = ETV5 (Homo sapiens, UniProt P41161 1-510); details: protein: recombinant; tags: N-terminal GST; dsDNA, one strand shown
ETV5, sequence (P41161 whole entry): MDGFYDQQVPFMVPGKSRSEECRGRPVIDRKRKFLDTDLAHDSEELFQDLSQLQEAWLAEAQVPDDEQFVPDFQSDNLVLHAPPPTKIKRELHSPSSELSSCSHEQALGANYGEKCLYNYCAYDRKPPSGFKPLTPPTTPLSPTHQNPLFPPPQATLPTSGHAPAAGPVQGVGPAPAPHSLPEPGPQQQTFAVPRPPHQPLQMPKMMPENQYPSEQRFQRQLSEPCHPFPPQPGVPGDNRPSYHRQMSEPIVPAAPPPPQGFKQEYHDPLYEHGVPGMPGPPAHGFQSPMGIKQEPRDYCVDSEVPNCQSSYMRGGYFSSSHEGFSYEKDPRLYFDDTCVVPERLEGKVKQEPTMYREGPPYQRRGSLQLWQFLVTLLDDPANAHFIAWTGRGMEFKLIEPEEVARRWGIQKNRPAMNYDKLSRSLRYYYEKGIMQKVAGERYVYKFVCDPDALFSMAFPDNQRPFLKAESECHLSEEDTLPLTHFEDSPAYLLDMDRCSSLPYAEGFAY
How it was run: as §1

HSF1 = HSF1 (Homo sapiens, UniProt Q00613 1-529); details: protein: recombinant; tags: N-terminal GST; chain copies: 3; dsDNA, one strand shown
HSF1, sequence (Q00613 whole entry): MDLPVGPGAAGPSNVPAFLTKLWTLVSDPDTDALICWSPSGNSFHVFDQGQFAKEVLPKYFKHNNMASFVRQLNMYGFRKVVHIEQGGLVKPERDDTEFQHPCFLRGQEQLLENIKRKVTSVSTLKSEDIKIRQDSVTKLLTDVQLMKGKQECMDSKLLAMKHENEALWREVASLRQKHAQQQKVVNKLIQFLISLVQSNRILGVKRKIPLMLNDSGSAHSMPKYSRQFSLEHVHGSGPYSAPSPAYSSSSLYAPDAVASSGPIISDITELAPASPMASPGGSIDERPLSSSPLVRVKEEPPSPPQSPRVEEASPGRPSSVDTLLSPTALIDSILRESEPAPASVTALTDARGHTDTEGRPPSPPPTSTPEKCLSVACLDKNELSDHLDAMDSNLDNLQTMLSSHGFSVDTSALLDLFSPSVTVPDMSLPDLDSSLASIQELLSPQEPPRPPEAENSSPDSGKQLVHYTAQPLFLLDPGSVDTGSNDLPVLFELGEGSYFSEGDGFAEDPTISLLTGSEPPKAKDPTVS
How it was run: as §1

SPIC = target: T2, SPIC (Homo sapiens, UniProt Q8N5J4 1-248); details: protein: recombinant; tags: N-terminal GST; dsDNA, one strand shown
T2 sequence: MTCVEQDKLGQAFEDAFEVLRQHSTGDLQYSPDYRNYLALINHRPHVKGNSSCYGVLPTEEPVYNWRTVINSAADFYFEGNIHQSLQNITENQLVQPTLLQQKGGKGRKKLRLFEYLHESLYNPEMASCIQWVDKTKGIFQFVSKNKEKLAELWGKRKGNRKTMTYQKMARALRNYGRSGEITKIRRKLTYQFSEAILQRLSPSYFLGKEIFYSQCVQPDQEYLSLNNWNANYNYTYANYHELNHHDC
How it was run: as §1

ELF4 = ELF4 (Homo sapiens, UniProt Q99607 1-663); details: protein: recombinant; tags: N-terminal GST; dsDNA, one strand shown
ELF4, sequence (Q99607 whole entry): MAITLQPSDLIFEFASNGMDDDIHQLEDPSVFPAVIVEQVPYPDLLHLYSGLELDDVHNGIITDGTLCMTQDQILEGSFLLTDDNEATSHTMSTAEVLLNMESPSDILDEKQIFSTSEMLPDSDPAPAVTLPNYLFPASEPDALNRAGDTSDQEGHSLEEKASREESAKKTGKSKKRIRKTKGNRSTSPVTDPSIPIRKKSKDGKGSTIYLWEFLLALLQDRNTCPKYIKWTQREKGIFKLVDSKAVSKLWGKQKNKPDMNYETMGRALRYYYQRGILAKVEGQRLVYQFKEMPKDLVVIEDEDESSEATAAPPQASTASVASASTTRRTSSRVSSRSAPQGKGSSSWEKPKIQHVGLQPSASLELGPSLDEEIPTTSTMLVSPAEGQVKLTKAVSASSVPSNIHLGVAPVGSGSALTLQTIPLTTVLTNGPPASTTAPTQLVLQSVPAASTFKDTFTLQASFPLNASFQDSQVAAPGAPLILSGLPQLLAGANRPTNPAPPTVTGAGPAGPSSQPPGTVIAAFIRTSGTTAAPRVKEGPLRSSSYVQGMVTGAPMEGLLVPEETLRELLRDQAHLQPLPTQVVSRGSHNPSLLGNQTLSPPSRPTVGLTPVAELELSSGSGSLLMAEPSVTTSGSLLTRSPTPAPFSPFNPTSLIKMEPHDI
How it was run: as §1

ELK4 = target: T3, ELK4 (Homo sapiens, UniProt P28324-2 1-405); details: protein: recombinant; tags: N-terminal GST; dsDNA, one strand shown
T3 sequence: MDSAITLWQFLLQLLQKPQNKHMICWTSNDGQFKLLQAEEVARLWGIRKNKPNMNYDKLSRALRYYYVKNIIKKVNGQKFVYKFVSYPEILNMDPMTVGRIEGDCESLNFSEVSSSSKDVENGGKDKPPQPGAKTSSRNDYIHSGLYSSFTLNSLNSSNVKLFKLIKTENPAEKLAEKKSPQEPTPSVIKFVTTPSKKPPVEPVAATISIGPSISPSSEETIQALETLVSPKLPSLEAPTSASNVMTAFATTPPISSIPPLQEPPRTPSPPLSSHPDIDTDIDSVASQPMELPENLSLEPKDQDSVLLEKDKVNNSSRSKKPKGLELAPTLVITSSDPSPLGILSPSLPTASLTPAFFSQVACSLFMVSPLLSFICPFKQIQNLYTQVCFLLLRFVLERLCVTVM
How it was run: as §1

ETV2 = target: T4, ETV2 (Homo sapiens, UniProt O00321 1-342); details: protein: recombinant; tags: N-terminal GST; dsDNA, one strand shown
T4 sequence: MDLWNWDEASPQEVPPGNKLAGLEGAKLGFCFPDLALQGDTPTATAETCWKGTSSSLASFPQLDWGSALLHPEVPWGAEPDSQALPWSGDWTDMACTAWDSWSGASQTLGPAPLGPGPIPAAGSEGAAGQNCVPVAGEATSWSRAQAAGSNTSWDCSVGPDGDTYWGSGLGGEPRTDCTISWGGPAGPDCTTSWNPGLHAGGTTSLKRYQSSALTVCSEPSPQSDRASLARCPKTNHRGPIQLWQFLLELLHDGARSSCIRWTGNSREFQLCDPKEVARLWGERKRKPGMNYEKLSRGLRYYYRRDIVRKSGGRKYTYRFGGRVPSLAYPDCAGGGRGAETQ
How it was run: as §1

ELF3 = target: T5, ELF3 (Homo sapiens, UniProt P78545 1-371); details: protein: recombinant; tags: N-terminal GST; dsDNA, one strand shown
T5 sequence: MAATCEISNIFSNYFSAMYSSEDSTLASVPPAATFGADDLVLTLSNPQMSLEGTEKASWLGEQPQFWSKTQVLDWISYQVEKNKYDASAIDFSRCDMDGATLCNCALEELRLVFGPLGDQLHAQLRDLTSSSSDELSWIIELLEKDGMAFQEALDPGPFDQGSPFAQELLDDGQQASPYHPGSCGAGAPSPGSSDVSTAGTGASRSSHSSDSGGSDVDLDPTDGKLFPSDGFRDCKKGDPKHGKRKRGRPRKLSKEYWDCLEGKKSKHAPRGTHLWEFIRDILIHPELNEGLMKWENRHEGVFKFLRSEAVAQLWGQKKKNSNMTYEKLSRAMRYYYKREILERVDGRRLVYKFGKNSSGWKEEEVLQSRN
How it was run: as §1

CRX = CRX (Homo sapiens, UniProt O43186 1-299); details: protein: recombinant; tags: N-terminal GST; dsDNA, one strand shown
CRX, sequence (O43186 whole entry): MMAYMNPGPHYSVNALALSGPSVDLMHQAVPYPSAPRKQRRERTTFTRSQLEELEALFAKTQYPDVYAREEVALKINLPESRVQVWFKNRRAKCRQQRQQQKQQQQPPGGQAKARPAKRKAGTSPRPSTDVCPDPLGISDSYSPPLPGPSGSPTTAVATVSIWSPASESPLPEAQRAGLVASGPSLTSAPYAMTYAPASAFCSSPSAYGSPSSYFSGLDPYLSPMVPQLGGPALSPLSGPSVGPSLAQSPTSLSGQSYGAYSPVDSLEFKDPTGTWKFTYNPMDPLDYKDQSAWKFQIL
How it was run: as §1

ETV1 = ETV1 (Homo sapiens, UniProt P50549 1-477); details: protein: recombinant; tags: N-terminal GST; dsDNA, one strand shown
ETV1, sequence (P50549 whole entry): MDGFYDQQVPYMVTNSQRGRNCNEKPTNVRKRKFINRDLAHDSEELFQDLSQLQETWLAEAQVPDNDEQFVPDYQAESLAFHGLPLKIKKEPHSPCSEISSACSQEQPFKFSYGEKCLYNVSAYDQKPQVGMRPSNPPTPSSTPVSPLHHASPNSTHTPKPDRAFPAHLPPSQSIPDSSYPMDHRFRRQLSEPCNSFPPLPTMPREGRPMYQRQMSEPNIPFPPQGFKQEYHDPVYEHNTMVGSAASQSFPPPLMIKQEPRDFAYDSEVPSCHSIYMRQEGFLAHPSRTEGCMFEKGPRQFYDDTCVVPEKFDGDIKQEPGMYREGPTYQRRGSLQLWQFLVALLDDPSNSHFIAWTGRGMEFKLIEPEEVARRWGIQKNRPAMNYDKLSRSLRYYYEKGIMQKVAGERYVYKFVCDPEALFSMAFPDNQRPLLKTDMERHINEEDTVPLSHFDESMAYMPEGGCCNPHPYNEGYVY
How it was run: as §1

ERF = target: T6, ERF (Homo sapiens, UniProt P50548 1-548); details: protein: recombinant; tags: N-terminal GST; dsDNA, one strand shown
T6 sequence: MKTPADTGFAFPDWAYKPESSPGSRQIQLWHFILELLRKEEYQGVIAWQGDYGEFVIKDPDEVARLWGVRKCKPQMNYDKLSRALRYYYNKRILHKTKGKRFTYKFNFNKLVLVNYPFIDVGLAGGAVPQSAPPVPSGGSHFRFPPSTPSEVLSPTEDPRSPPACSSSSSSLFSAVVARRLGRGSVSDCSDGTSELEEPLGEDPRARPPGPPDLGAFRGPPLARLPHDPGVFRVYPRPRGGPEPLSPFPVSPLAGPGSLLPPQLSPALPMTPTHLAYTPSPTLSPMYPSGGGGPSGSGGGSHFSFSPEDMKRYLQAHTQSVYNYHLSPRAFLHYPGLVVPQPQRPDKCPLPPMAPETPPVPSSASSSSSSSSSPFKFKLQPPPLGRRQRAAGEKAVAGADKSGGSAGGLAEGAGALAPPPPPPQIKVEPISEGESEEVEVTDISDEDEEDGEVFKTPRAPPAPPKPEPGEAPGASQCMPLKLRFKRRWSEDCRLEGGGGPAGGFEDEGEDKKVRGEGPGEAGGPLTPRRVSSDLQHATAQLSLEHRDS
How it was run: as §1

ETV3L = target: T7, ETV3L (Homo sapiens, UniProt Q6ZN32 1-361); details: protein: recombinant; tags: N-terminal GST; dsDNA, one strand shown
T7 sequence: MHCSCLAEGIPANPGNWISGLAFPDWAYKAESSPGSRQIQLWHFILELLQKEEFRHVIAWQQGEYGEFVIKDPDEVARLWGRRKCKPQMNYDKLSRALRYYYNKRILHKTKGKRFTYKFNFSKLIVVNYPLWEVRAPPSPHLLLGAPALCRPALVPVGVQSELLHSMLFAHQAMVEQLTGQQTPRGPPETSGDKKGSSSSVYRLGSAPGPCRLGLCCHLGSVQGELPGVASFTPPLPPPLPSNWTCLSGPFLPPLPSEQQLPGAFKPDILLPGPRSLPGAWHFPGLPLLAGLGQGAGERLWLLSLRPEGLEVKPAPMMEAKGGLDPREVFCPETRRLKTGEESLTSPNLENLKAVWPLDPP
How it was run: as §1

ETS2 = target: T8, ETS2 (Homo sapiens, UniProt P15036 1-469); details: protein: recombinant; tags: N-terminal GST; dsDNA, one strand shown
T8 sequence: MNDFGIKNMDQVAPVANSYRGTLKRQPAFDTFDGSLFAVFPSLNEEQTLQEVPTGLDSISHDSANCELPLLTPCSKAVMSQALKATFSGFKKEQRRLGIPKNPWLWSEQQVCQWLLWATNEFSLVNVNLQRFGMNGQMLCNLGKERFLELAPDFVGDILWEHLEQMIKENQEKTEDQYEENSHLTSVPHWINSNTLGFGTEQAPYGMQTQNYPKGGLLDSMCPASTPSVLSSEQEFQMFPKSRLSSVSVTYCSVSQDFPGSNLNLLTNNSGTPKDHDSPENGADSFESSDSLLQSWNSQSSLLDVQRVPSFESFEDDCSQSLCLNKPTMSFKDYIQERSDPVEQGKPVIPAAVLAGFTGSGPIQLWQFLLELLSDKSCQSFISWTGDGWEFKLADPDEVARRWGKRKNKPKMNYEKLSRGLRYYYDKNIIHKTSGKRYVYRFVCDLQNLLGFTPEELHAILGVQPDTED
How it was run: as §1

SPDEF = target: T9, SPDEF (Homo sapiens, UniProt O95238 1-335); details: protein: recombinant; tags: N-terminal GST; dsDNA, one strand shown
T9 sequence: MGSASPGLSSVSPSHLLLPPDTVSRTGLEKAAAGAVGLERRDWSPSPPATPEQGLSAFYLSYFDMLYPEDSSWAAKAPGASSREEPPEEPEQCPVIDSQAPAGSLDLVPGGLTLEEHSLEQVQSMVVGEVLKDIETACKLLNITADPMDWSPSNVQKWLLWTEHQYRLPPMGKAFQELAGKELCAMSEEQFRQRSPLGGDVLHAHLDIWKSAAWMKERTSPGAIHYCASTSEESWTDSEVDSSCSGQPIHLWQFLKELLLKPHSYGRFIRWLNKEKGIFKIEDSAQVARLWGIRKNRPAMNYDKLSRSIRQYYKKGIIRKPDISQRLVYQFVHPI
How it was run: as §1

ETV7 = target: T10, ETV7 (Homo sapiens, UniProt Q9Y603 1-341); details: protein: recombinant; tags: N-terminal GST; dsDNA, one strand shown
T10 sequence: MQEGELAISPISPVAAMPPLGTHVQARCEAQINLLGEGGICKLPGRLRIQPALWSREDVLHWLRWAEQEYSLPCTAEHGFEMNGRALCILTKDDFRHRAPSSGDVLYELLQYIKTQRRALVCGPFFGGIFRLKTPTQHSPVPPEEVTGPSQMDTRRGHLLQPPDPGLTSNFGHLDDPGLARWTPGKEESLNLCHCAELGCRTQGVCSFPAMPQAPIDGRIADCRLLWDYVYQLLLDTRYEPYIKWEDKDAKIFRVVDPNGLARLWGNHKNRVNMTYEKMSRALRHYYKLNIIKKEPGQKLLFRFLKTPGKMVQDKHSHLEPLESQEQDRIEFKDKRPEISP
How it was run: as §1

ELF5 = target: T11, ELF5 (Homo sapiens, UniProt Q9UKW6-2 1-255); details: protein: recombinant; tags: N-terminal GST; dsDNA, one strand shown
T11 sequence: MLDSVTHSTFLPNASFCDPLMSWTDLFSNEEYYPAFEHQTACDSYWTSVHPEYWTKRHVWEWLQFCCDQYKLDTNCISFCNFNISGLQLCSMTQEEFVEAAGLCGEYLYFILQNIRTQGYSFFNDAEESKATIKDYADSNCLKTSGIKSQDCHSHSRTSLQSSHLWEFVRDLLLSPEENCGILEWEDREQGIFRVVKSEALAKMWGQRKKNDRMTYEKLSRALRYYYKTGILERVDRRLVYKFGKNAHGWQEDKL
How it was run: as §1

ETV3 = target: T12, ETV3 (Homo sapiens, UniProt P41162-2 1-143); details: protein: recombinant; tags: N-terminal GST; dsDNA, one strand shown
T12 sequence: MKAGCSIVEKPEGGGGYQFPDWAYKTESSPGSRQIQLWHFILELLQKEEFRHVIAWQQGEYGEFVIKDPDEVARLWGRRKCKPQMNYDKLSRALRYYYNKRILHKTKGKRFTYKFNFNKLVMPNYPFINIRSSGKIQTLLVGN
How it was run: as §1

ETV6 = ETV6 (Homo sapiens, UniProt P41212 1-452); details: protein: recombinant; tags: N-terminal GST; dsDNA, one strand shown
ETV6, sequence (P41212 whole entry): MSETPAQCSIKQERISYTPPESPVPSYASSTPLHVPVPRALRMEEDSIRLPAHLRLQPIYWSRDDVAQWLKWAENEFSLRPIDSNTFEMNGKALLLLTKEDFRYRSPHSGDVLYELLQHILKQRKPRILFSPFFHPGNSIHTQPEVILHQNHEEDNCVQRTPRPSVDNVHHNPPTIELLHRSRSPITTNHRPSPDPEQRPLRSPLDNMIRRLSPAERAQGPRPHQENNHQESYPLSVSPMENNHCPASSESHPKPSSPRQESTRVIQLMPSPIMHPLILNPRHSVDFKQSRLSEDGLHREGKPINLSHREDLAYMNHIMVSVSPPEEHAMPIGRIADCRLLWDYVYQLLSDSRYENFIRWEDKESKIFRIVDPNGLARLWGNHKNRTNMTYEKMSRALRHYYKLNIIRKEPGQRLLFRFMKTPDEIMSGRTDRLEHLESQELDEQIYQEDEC
How it was run: as §1

CCTAGC
binding signal (FEV): 1.18 fold enrichment (6-mer frequency, TF over GST control)
binding signal (ETV5): 1.15 fold enrichment (6-mer frequency, TF over GST control)
binding signal (HSF1): 1.17 fold enrichment (6-mer frequency, TF over GST control)
binding signal (SPIC): 1.17 fold enrichment (6-mer frequency, TF over GST control)
binding signal (ELF4): 1.16 fold enrichment (6-mer frequency, TF over GST control)
binding signal (ELK4): 1.13 fold enrichment (6-mer frequency, TF over GST control)
binding signal (ETV2): 1.13 fold enrichment (6-mer frequency, TF over GST control)
binding signal (ELF3): 1.12 fold enrichment (6-mer frequency, TF over GST control)
binding signal (CRX): 1.02 fold enrichment (6-mer frequency, TF over GST control)
binding signal (ETV1): 1.13 fold enrichment (6-mer frequency, TF over GST control)
binding signal (ERF): 1.26 fold enrichment (6-mer frequency, TF over GST control)
binding signal (ETV3L): 1.09 fold enrichment (6-mer frequency, TF over GST control)
binding signal (ETS2): 1.11 fold enrichment (6-mer frequency, TF over GST control)
binding signal (SPDEF): 1.21 fold enrichment (6-mer frequency, TF over GST control)
binding signal (ETV7): 1.18 fold enrichment (6-mer frequency, TF over GST control)
binding signal (ELF5): 1.06 fold enrichment (6-mer frequency, TF over GST control)
binding signal (ETV3): 1.16 fold enrichment (6-mer frequency, TF over GST control)
binding signal (ETV6): 1.15 fold enrichment (6-mer frequency, TF over GST control)
